MOR-DOR inv ag – inverse agonist of human OPRM1-OPRD1 heterodimerization; AID 504357; cell-based MOR-DOR heterodimer luminescence, inverse agonism; P35372+P41143; inhibition, % at 9.3 µM; hit rate 0.21% among 340,000; in the data active = inhibition above about 22%, passing the limit was not always enough;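 note: 0% = cells with DMSO and 100% = wells without cells with DMSO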
OPRM1-OPRD1 ag – OPRM1-OPRD1 heterodimerization agonism; activation, % at 9.3 µM; P35372+P41143; hit rate 0.3% among 340,000; cells, luminescence;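 note: 0% = vehicle-treated cells and 100% = reference agonist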
HTR5A inv ctr – inverse agonist of human HTR5A in OPRM1-OPRD1 counter-screen; P47898; HTR5A cell line, luminescence, inverse agonism; inhibition, % at 9.3 µM; hit rate 0.083% among 340,000; AID 504634; in the data active = inhibition mostly above about 23%, no sharp cut-off; inactive = mostly below about 18%;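 note: 0% = cells with DMSO and 100% = no-cell wells with DMSO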
Target sequence (P47898 whole entry, looked up): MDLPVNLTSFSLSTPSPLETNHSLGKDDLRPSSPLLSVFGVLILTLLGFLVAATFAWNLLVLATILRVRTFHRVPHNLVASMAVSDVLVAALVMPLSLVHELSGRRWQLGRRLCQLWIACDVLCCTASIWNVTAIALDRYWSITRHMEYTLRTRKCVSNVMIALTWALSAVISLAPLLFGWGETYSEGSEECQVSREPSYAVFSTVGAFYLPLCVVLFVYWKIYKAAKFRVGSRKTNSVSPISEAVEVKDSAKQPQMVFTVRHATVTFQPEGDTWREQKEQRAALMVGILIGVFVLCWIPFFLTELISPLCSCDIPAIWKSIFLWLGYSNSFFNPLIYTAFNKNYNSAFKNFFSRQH
HTR5A ag – HTR5A agonism, opioid heterodimer counter-screen. P47898. HTR5A agonist assay, luminescence, cell-based. activation, % at 9.3 µM. hit rate 0.61% among 340,000; in the data active = activation mostly above about 9.5%, no sharp cut-off; inactive = mostly below about 7.6%;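 note: 0% = cells with vehicle only and 100% = reference agonist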
Bfl-1 A1 inh – inhibitors of the anti-apoptotic protein A1, read as caspase activation. MEF A1-2A-BIM cells, Caspase-Glo 3/7 luminescence, 3 h; percent of clofoctol response, vehicle zero. caspase activation, % (no concentration beside the values). hit rate 0.066% among 330,000. AID 2462;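 active = over half of replicate activation scores above 10%, or exactly half above 10 with the replicate mean above 10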
MOR-DOR ag conf – OPRM1-OPRD1 heterodimer agonism, confirmation. activation, % at 9.3 µM. cells, MOR-DOR heterodimerization, luminescence complementation. hit rate 45% among 830. shares compounds with OPRM1-OPRD1 ag;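 note: 0% = vehicle-treated cells and 100% = reference agonist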
HTR5A ag ctr2 – activates human HTR5A in OPRM1-OPRD1 agonist counter-screen; shares compounds with OPRM1-OPRD1 ag; HTR5A agonist counterscreen, cell luminescence; activation, % at 9.3 µM; hit rate 8% among 830; in the data active = activation above about 17%;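 note: 0% = vehicle-treated cells and 100% = reference agonist response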
The depositor's hits bear a star; i = inactive; ? = inconclusive; . = no result given. Compounds with a hit are over-represented: about 1.1% of the library has one in this group of screens. Cut-off read from the data, not from the text of the source, unless noted: active = activation above about 18%; inactive = the rest.

SMILES | MOR-DOR inv ag | OPRM1-OPRD1 ag | HTR5A inv ctr | HTR5A ag | Bfl-1 A1 inh | MOR-DOR ag conf | HTR5A ag ctr2
O=C1Cc2c([nH]c3ccc([N+](=O)[O-])cc23)-c2ccccc2N1 | -108.3 | 22.2* | -3.3 | 0.9 | . | 9.2 | 2.4
Nc1nonc1C(=O)NCCNCc1c(OCc2ccccc2F)ccc2ccccc12 | -118.4 | 22.3* | -6.0 | 1.9 | 0.0 | 121.5* | 5.9
CC(=O)Nc1c(Br)cc2c(c1Br)Cc1cc(Br)ccc1-2 | -176.2 | 34.3* | 2.8 | -0.7 | . | 18.6* | 6.4
Cc1ccc(NC(=O)c2ncn(CCCN[C@H](C)c3cccc4ccccc34)n2)cc1C | -393.3 | 84.6* | -21.6 | 5.7 | . | 55.6* | -0.9
Cc1oc2c(c1C(=O)c1ccccc1)C(=O)C(=O)c1ccccc1-2 | -89.5 | 18.1* | -2.2 | 1.0 | -0.4 | 20.9* | 5.3
NC(=O)c1cc(Cc2ccccc2)sc1NC(=O)c1ccco1 | -4.9 | 0.9 | -9.8 | 3.0 | -0.1 | . | .
O=C(NC(=S)NCc1ccccc1)c1ccc2c(c1)OCO2 | -17.5 | 3.9 | 21.7 | -0.5 | 0.5 | . | .
CCOC(=O)C1(CC2CC2)CCN(Cc2ccc3cccc(F)c3n2)CC1 | -121.2 | 24.2* | -14.1 | 5.2 | -0.3 | 27.8* | -0.5
CN(C)CCCN1c2ccccc2Sc2ccccc21 | 6.6 | -1.2 | 0.1 | 0.0 | ? | . | .
COc1ccc(/C=N/n2c(-c3ccco3)nc3ccccc3c2=O)cc1 | -240.4 | 41.0* | -23.4 | 1.4 | -0.4 | -4.7 | -3.9
COc1ccc(C2CC(c3ccc(Br)cc3)=NN2C(=O)CSC2=NCCS2)cc1 (centres undefined) | -491.5 | 101.9* | 12.3 | -0.2 | -0.5 | 6.9 | 8.7
CCOc1ccc(NC(=S)Nc2ccc3nsnc3c2)cc1 | -138.1 | 22.2* | 12.3 | 4.2 | 0.6 | 5.6 | 3.5
CCCCS/C(=C(/C#N)C(N)=O)c1cc2c([nH]1)CCCC2 | -17.1 | 3.6 | 10.4 | -4.4 | 1.2 | . | .
COc1cc(/C=N/N=C2/C(=O)Nc3ccccc32)ccc1O | 13.4 | -2.6 | 12.3 | -4.7 | -3.8 | . | .
O=C(Nc1nc(-c2cc(F)ccc2F)cs1)C1=NN(c2ccccc2)C(=O)CC1 | 9.0 | -1.8 | 2.8 | -1.1 | 0.0 | . | .
O=C1C(Nc2ccc(O)cc2)=C/C(=N/S(=O)(=O)c2cccs2)c2ccccc21 | -123.0 | 24.0* | 25.4 | 4.7 | . | -0.2 | -0.2
CC1(NC(=O)CCc2ccccc2)CCN(CCCc2ccccc2)C1=O (centres undefined) | 3.3 | -0.6 | -5.4 | 5.2 | -0.1 | . | .
Oc1ccccc1N1CCN(C(c2ccccc2)c2ccccc2)CC1 | -171.1 | 26.6* | -29.5 | 10.4 | 0.4 | 23.4* | -1.8
CC1CCC(C(C)C)C(OC(=O)COC(=O)c2cc(O)ccc2N)C1 (centres undefined) | -133.7 | 24.4* | -44.0 | 7.3 | 0.4 | -0.1 | -10.0
O=C(Nc1nc(-c2ccco2)c(-c2ccco2)s1)C1CCC1 | -1.4 | 0.2 | 13.8 | 5.9 | -1.0 | . | .
COCCNC(=O)/C(C#N)=C\c1ccc(CNC(=O)C(=O)Nc2ccc(C)c(C)c2)o1 | 17.0 | -3.4 | 3.3 | -4.0 | 0.8 | . | .
Cc1ccc2c(c1)/C(=C/c1ccccc1C)C(=O)N2 | -29.9 | 6.3 | -5.9 | 1.5 | 0.7 | . | .
COc1cccc(/C=C(/C(=O)OCC(=O)NC2CCCCCCC2)c2ccccc2)c1 | -16.8 | 3.3 | -4.6 | 1.8 | 0.6 | . | .
O=S(=O)(NCc1ccccc1)c1ccc(S(=O)(=O)N2CCCCC2)cc1 | -0.1 | 0.0 | -14.1 | 4.3 | 0.6 | . | .
CC(=O)N1C(=O)c2cccc3cccc(c23)C(=O)N1C(C)=O | . | . | . | . | 1.7 | . | .
SMILES | MOR-DOR inv ag | OPRM1-OPRD1 ag | HTR5A inv ctr | HTR5A ag | Bfl-1 A1 inh | MOR-DOR ag conf | HTR5A ag ctr2
CCOc1ccc(NC(=O)CSc2ccccc2N)cc1 | -21.3 | 4.1 | 4.2 | -1.7 | ? | . | .
O=C(N/N=C/c1cc([N+](=O)[O-])ccc1O)c1cccc(N2CCCC2=O)c1 | 15.1 | -2.8 | 2.3 | -3.3 | 0.2 | . | .
COc1ccc2c(Cl)c(-c3nnc(SCC(=O)c4ccccc4)n3C)sc2c1 | i | 325.0* | -19.4 | 0.9 | -0.5 | 371.6* | 2.9
COc1cc2c3nnc(-c4ccc(F)cc4)c-3cn(Cc3ccccc3F)c2cc1OC | -97.3 | 19.5* | -21.6 | 5.8 | . | 27.6* | 6.5
COC(=O)c1cc(NS(=O)(=O)c2ccc(N3CCOCC3)c(NC(C)=O)c2)cc(C(=O)OC)c1 | 16.4 | -3.2 | 1.3 | 4.3 | -1.0 | . | .
CNC(=O)Cn1ncc2c(C)n(Cc3ccc(C)cc3)c(C)c2c1=O | 10.7 | -1.9 | 24.8 | 0.4 | -0.1 | . | .
CCC(=O)NC(C)C(c1cccs1)N1CCN(c2ccccc2)CC1 (centres undefined) | -176.9 | 30.7* | 16.4 | -3.7 | 1.2 | 0.3 | 1.9
Cc1cc(OCC(=O)Nc2ccccc2C(N)=O)c2c(C)cc(=O)oc2c1 | 6.7 | -1.3 | -0.2 | -0.1 | 0.0 | . | .
Cc1cccc(N2CCN(C(=O)c3ccc(N4CCCC4=O)cc3)CC2)c1C | 0.2 | 0.0 | -15.3 | -0.2 | 1.8 | . | .
Cc1ccc(Nc2cc(C)nc3c(C)cccc23)cc1 | -136.1 | 28.6* | 2.9 | -0.8 | -0.1 | 14.8 | -1.0
CC1CCN(S(=O)(=O)c2cccc(S(=O)(=O)N3CCCC3)c2)CC1 | 9.1 | -1.7 | -5.9 | 2.1 | 0.5 | . | .
CCC(C)NCCOCCOc1ccc(F)cc1 (centres undefined) | -3.2 | 0.6 | -20.0 | 1.0 | 0.6 | . | .
Cc1cccc(C)c1OCC(=O)OC/C(O)=C(\C#N)c1nc2ccccc2[nH]1 | -88.9 | 16.7 | -6.9 | 7.5 | 0.4 | . | .
Cc1ccccc1N(C(=O)c1cccs1)c1nc2ccccc2s1 | -7.6 | 1.4 | -16.4 | 3.2 | 0.0 | . | .
Cc1c2cnn(CC(=O)Nc3c(F)c(F)cc(F)c3F)c(=O)c2c(C)n1Cc1ccccc1F | -177.8 | 34.7* | -14.2 | 5.0 | 0.2 | 34.2* | 30.7*
CC(Sc1nc2ccccc2c(=O)n1CC1CCCO1)C(=O)N(C)c1ccccc1 (centres undefined) | 14.3 | -3.6 | 5.0 | 2.1 | . | . | .
CNC[C@H](CC1CCCCC1)NC[C@H](Cc1ccccc1)NCCC12CC3CC(CC(C3)C1)C2 | i | 95.3* | -59.6 | 0.3 | -0.4 | 163.7* | 39.3*
COc1ccccc1NC(=O)c1cc(S(=O)(=O)NCc2ccccc2)ccc1F | 0.5 | -0.1 | -12.2 | -3.7 | 1.1 | . | .
CN(C)C(CNC(=S)Nc1cccc(Cl)c1)c1cccnc1 (centres undefined) | i | 324.1* | 17.5 | 1.4 | -0.5 | 331.0* | 5.4
CCOc1ccc(CCNC(=O)CS(=O)Cc2nc(-c3ccc(C)cc3)oc2C)cc1 (centres undefined) | -12.8 | 2.5 | 1.4 | -0.4 | 0.5 | . | .
